The other results are listed elsewhere or left out. Records with an inconclusive call do not appear. Activity calls are given as the source filed them. Calls follow the shape of the dose curve; as a rule, active = well fitted cell-killing curve with a large enough effect; inconclusive = small, poorly fitted or top-dose-only effect; inactive = flat fitted curve, though single readings scatter.
Potency is read from the fitted curve at half-maximal effect.

A short description of the experiment: qHTS screen for small molecules that inhibit ELG1-dependent DNA repair: Hit Confirmation with Unstimulated Viability Assay.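 Also: compound exposure lasted 16 hours before reading; nearly all actives have a fitted effect of over 55% in size.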 As to conditions: cell viability counter-screen, luminescence. The text has this: Cancer cells divide rapidly compared to normal cells in the body. During cell division, cancer cells need to duplicate their genome by DNA replication. The failure of genome duplication leads to cancer cells' death. Therefore, inhibitors of DNA replication could specifically kill cancer cells. Based on this concept, many chemotherapeutic agents were developed and have been used to treat cancer patients. However, there are a limited number of agents available in the clinical setting, and some of those that do exist have low efficacy and severe side effects. Therefore, if we can find the compounds that effectively block DNA replication either by directly damaging DNA or by inhibiting other cellular mechanisms, the options for cancer treatment will be broadened. With this in mind, we developed a quantitative high-throughput ELG1-luciferase reporter gene assay. Small molecules that specifically block ELG1 function in response to DNA damage can be identified by monitoring the suppression of luciferase activity. Since ELG1 defines a pathway for repairing DNA damage, agents blocking ELG1 function can be used to sensitize cancer cells to chemotherapeutic agents whose mechanism of action involves the induction of DNA damage.
NIH Molecular Libraries Probe Production Network [MLPCN]
NIH Chemical Genomics Center [NCGC]
Assay Provider: Kyungjae Myung, NHGRI, NIH
For genotoxicity screening, 2,000 cells in 4 uL/well were dispensed into white, solid-bottom 1536-well plates using a solenoid-based dispenser. 23 nL compound or DMSO vehicle were added by a pin tool, the plates were incubated 16 hr at 37 °C and 5% CO2. 5 ul ONE-Glo (Promega) was then added to each plate and following a 30 min incubation at room temperature, luciferase activity was quantified on a ViewLux CCD-based plate reader.
(In general: In qHTS, concentration-response curves come from the screen itself.)
On to `CC(=O)[O][Sn]([c]1ccccc1)([c]1ccccc1)[c]1ccccc1`, for which the Potency is 1410 nM (active). The value for `COC1CC(OC2CC[C@@]3(C=O)C4CC[C@]5(C)C(C6=CC(=O)OC6)CC[C@@]5(O)C4CC[C@]3(O)C2)OC(C)C1O` (stereo partly drawn) was 199 nM (active); that for `C[C@@]12CC[C@H]3[C@@H](CC[C@]4(O)C[C@H](O)CC[C@@]34C=O)[C@]1(O)CC[C@@H]2C1=CC(=O)OC1` was 425 nM (active).

Values taken from PubChem BioAssay AID624252 (National Center for Advancing Translational Sciences (NCATS), 2012).
